“And” between values parts separate entries of the source, which are not always exact repeats. Identical values can stand only once. Among all 5,500 compounds or so, about 2,000 (36%) were called active. Inconclusive results (about 18%) are left out. No stated cut-off is given here; in the data, active means normalized growth mostly below about 0.91 (no sharp cut-off); inconclusive means no clear call, values can overlap the other calls; inactive means mostly above about 0.92. Some of the results follow.
Experiment: chemical genetic growth profiling, strain panel (AID 1159580);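 further: tested at 20 µM; growth read once vehicle control cultures reached saturation at 30 °C; 1 = growth at the plate median or of vehicle wells; lower values mean less growth of the strain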
Settings: S. cerevisiae deletion strains, growth OD

Measured: normalized growth

N#C/C(=C\c1ccc(O)cc1)C(=O)O
inactive: locus YAL013W, strain DEP1, hits give low values 0.988 | locus YAL021C, strain ccr4, hits give low values 0.979 | locus YAL026C, strain drs2, hits give low values 1 | locus YAL030W, strain snc1, hits give low values 1.01 | locus YBL061C, strain skt5, hits give low values 1.01 | locus YBR009C, strain hhf1, hits give low values 1.02 | locus YBR021W, strain FUR4, hits give low values 1.02 | locus YBR023C, strain chs3, hits give low values 1 | locus YBR171W, strain sec66, hits give low values 0.991 | locus YBR229C, strain ROT2, hits give low values 0.956 | locus YBR231C, strain swc5, hits give low values 1.01 | locus YBR279W, strain paf1, hits give low values 1 | locus YCL011C, strain gbp2, hits give low values 0.987 | locus YCL016C, strain dcc1, hits give low values 1.01 | locus YCL029C, strain bik1, hits give low values 0.997 | locus YCL061C, strain MRC1, hits give low values 0.993 | locus YCL069W, strain vba3, hits give low values 0.996 | locus YCR088W, strain abp1, hits give low values 0.987 | locus YDL005C, strain med2, hits give low values 0.997 | locus YDL035C, strain GPR1, hits give low values 0.994 | locus YDL040C, strain nat1, hits give low values 1 | locus YDL074C, strain BRE1, hits give low values 0.966 | locus YDL101C, strain DUN1, hits give low values 0.951 | locus YDL134C, strain PPH21, hits give low values 0.987 | locus YDL185W, strain tfp1, hits give low values 0.976 | locus YDL192W, strain arf1, hits give low values 0.993 | locus YDR001C, strain nth1, hits give low values 0.996 | locus YDR069C, strain doa4, hits give low values 1 | locus YDR101C, strain arx1, hits give low values 1.01 | locus YDR137W, strain rgp1, hits give low values 0.992 | locus YDR150W, strain NUM1, hits give low values 0.981 | locus YDR159W, strain sac3, hits give low values 1.01 | locus YDR162C, strain NBP2, hits give low values 0.937 | locus YDR195W, strain ref2 0.988 | locus YDR297W, strain sur2, hits give low values 0.997 | locus YDR318W, strain mcm21, hits give low values 1.04 | locus YDR334W, strain swr1, hits give low values 0.961 | locus YDR335W, strain msn5, hits give low values 1 | locus YDR388W, hits give low values 1.01 | locus YDR392W, strain spt3, hits give low values 0.972 | locus YDR502C, strain sam2, hits give low values 0.987 | locus YEL003W, strain gim4, hits give low values 0.989 | locus YEL037C, strain rad23, hits give low values 0.986 | locus YEL061C, strain CIN8 (second series), hits give low values 0.984 | locus YEL061C, strain CIN8, hits give low values 0.984 | locus YER015W, strain faa2, hits give low values 1 | locus YER016W, strain bim1, hits give low values 1.01 | locus YER110C, hits give low values 0.999 | locus YER111C, strain swi4, hits give low values 0.999 | locus YER155C, strain BEM2 (second series), hits give low values 1.01 | locus YER155C, strain BEM2, hits give low values 0.987 | locus YER167W, strain BCK2, hits give low values 1.01 | locus YFR010W, strain ubp6, hits give low values 0.983 | locus YGL078C, strain dbp3, hits give low values 0.985 | locus YGL086W, strain mad1, hits give low values 1.02 | locus YGL167C, strain pmr1, hits give low values 1.01 | locus YGL173C, strain kem1, hits give low values 1 | locus YGL227W, strain vid30, hits give low values 0.998 | locus YGL240W, strain doc1, hits give low values 1.03 | locus YGL248W, strain PDE1, hits give low values 0.976 | locus YGL253W, strain hxk2, hits give low values 0.999 | locus YGR078C, strain PAC10, hits give low values 0.97 | locus YGR135W, strain pre9, hits give low values 0.988 | locus YGR229C, strain SMI1, hits give low values 0.996 | locus YGR252W, strain gcn5, hits give low values 1.09 | locus YHR013C, strain ard1, hits give low values 1.02 | locus YHR027C, strain rpn1, hits give low values 0.99 | locus YHR030C, strain SLT2, hits give low values 0.997 and 1.06 | locus YHR079C, strain IRE1 (second series), hits give low values 1 | locus YHR079C, strain IRE1, hits give low values 1.07 | locus YHR094C, strain hxt1, hits give low values 0.998 | locus YHR129C, strain ARP1, hits give low values 0.986 | locus YHR142W, strain chs7, hits give low values 0.954 | locus YHR200W, strain rpn10, hits give low values 0.996 | locus YIL066C, strain RNR3, hits give low values 0.981 | locus YIL073C, strain SPO22, hits give low values 1.1 | locus YIL125W, strain kgd1, hits give low values 0.997 | locus YIR030C, strain dcg1, hits give low values 0.988 | locus YJL092W, strain hpr5, hits give low values 0.979 | locus YJL095W, strain BCK1 (second series), hits give low values 1 | locus YJL095W, strain BCK1, hits give low values 0.979 and 1.08 | locus YJL115W, strain asf1, hits give low values 0.988 | locus YJL129C, strain trk1, hits give low values 0.98 | locus YJL134W, strain LCB3, hits give low values 0.983 | locus YJL154C, strain vps35, hits give low values 0.975 | locus YJL164C, strain tpk1, hits give low values 1 | locus YJL166W, strain qcr8, hits give low values 1.01 | locus YJL168C, strain set2, hits give low values 0.992 | locus YJL187C, strain SWE1 (second series), hits give low values 0.96 | locus YJL187C, strain SWE1, hits give low values 1 | locus YJR043C, strain POL32, hits give low values 1.04 | locus YJR066W, strain TOR1, hits give low values 0.992

Source: PubChem BioAssay AID1159580 (chemical genetic matrix, 2015)
